# Assay outcomes as filed in PubChem.
# Only a selection was taken, and hits are over-represented in it overall.
# VCAM1 TNFa pot = potentiators of TNFa-induced VCAM1 expression, primary screen, imaging, HUVEC, TNFa stimulus, immunofluorescence; HUVEC TNFa-stimulated VCAM-1 immunofluorescence, high-content imaging; scaled per plate to unstimulated/TNFa-only wells; 93,000 compounds, 0.19% hits; activation, % at 2 µM; AID 808, 2007;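 active = activation above the screen mean plus 3 SD, with well images confirming the hit on visual review, cut at about 28% in these data, passing the limit was not always enough; inconclusive = activation above that limit but images do not confirm it; inactive = activation not above that limit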;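 note: signal is the number of cytoplasmic VCAM-1 stained grains per positive cell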
# VCAM1 pot confirm = potentiators of TNFa-induced VCAM1 expression, confirmation, imaging, HUVEC, triplicate retest; shares compounds with VCAM1 TNFa pot; 230 tested, under 10 active; activation, % at 2 µM; HUVEC TNFa-stimulated VCAM-1 immunofluorescence imaging;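 active = activation above 30% in triplicate retests at 2 µM, then confirmed by visual review of the well images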;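 note: scaled per plate between unstimulated and TNFa-stimulated DMSO control wells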
# The depositor's hits bear a star; ? = inconclusive.
SMILES,VCAM1 TNFa pot,others
Cc1ccc2nc3c(cc2c1)CC1(C(=O)N(C)C(=O)N(C)C1=O)C1CCCCN31 (stereo not given),-4.1,
O=C(c1cccs1)c1cn(Cc2ccccc2Cl)c2ccccc12,8.7,
O=P(/C(=N/O)N1CCCCC1)(N1CCOCC1)N1CCOCC1,-29.2,
CC(=NCCN1CCCCC1)c1c(O)[nH]c(=O)[nH]c1=O,9.2,
CC(C)CC(NC(=O)C1CCCCC1)C(=O)N1CCC2(CC1)OCCO2 (stereo not given),-6.4,
CSc1ccc(CNC2CN3CCC2CC3)cc1 (stereo not given),-93.0,
CC1CCC/C=C/C2CC(O)CC2C(O)/C=C/C(=O)O1 (stereo not given),-94.4,
Cc1ccc(S(=O)(=O)N(C)CCCC(=O)N2CCN(c3ccccn3)CC2)cc1,81.0*,VCAM1 pot confirm=-5.6
CC1(C)N(O)C2CCCCC2N1O (stereo not given),17.8,
Cc1ccc2cccc(OC(=O)N3CCCC3)c2n1,?,VCAM1 pot confirm=-7.1
